# Test results: paper PMC7862700, “An all-to-all approach to the identification of sequence-specific readers for epigenetic DNA modifications on cytosine”
# Experiments:
# Assay in all cases: DAPPL (digital affinity profiling via proximity ligation, sequencing); 10 mM Tris-HCl pH 7.5, 50 mM NaCl, 1 mM DTT, 4% glycerol, room temperature, 30 min; GST-TFs on glutathione beads, 16-mer random dsDNA library, 0.1% formaldehyde crosslink after washing; high values mean tight binding
# Settings in all cases: protein: recombinant; tags: N-terminal GST; dsDNA, one strand shown
# ETV1 = ETV1 (Homo sapiens, UniProt P50549 1-477)
# ETV1, sequence (P50549 whole entry, the tested form may be a part): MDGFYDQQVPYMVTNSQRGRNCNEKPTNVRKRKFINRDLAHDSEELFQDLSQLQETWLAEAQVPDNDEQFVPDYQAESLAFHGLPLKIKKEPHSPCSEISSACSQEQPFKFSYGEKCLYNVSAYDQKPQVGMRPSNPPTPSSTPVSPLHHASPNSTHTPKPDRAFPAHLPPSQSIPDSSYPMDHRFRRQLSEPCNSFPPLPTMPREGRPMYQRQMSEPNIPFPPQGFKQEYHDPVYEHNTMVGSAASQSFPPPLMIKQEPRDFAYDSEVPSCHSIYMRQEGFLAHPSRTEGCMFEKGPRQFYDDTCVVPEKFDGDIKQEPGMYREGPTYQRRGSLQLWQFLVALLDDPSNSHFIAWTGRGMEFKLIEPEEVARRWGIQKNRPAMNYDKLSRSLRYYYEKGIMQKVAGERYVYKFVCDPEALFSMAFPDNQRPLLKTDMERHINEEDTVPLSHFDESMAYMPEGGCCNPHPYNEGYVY
# Summary of the method: (§1)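 Human transcription factors fused to GST were expressed in yeast, captured on glutathione beads, given DNA barcodes and pooled with a GST-only negative control. Pools were incubated with 200 nmole of a 16-mer random double-stranded DNA library in Tris/NaCl/DTT/glycerol buffer at room temperature for 30 min. They were then washed, crosslinked with 0.1% formaldehyde, proximity-ligated (BsaI/T4 ligase, 1 h, 37 °C), PCR-amplified and sequenced on an Illumina NextSeq500. Binding signal is each 6-mer's read frequency for a factor divided by its frequency for the GST control.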
# ERF = target: T1, ERF (Homo sapiens, UniProt P50548 1-548)
# T1 sequence: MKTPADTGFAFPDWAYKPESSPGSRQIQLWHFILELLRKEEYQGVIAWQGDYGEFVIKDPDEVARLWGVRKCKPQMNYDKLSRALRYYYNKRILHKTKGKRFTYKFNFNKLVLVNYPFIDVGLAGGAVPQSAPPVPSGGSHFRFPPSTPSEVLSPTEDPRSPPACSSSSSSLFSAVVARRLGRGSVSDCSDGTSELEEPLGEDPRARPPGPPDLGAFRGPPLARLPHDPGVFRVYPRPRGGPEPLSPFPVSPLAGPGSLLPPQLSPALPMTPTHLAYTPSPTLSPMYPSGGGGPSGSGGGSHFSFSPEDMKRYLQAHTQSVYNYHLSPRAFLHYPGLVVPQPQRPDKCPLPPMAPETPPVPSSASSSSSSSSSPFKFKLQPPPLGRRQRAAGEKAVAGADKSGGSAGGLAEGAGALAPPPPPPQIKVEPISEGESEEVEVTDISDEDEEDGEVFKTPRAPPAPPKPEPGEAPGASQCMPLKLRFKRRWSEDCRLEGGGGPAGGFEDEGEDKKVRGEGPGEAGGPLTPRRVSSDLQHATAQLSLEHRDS
# Summary of the method: as §1
# ETV3L = target: T2, ETV3L (Homo sapiens, UniProt Q6ZN32 1-361)
# T2 sequence: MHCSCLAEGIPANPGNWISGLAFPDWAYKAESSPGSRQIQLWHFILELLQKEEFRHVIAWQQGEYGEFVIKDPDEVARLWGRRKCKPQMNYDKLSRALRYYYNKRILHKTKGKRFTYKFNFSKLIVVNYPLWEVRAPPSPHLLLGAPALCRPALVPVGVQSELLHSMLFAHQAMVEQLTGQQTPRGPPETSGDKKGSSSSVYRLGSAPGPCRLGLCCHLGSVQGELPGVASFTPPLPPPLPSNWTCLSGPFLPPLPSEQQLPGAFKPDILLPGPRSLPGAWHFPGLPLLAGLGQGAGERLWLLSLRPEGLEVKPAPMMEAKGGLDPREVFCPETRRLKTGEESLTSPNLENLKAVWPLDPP
# Summary of the method: as §1
# ETS2 = target: T3, ETS2 (Homo sapiens, UniProt P15036 1-469)
# T3 sequence: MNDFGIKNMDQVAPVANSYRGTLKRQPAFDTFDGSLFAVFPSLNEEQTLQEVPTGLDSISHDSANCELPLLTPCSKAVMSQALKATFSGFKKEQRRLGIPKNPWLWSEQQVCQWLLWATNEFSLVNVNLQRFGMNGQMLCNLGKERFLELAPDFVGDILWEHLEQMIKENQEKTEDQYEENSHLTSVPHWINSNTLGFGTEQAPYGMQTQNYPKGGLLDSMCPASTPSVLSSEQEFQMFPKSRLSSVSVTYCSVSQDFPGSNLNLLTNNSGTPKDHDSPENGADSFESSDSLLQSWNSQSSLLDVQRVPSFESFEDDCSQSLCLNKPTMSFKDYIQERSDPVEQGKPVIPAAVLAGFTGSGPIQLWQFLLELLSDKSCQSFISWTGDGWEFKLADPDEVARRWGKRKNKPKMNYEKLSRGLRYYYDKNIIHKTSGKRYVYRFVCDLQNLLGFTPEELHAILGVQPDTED
# Summary of the method: as §1
# SPDEF = target: T4, SPDEF (Homo sapiens, UniProt O95238 1-335)
# T4 sequence: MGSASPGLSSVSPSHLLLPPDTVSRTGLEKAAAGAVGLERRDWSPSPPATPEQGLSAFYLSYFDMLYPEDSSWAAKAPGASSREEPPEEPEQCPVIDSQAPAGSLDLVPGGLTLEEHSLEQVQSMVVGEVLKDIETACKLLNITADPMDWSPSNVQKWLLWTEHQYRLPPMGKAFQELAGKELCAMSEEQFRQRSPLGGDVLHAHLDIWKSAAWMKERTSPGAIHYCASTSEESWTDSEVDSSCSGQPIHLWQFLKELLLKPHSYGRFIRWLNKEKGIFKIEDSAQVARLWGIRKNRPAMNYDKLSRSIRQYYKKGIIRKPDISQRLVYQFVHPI
# Summary of the method: as §1
# ETV7 = target: T5, ETV7 (Homo sapiens, UniProt Q9Y603 1-341)
# T5 sequence: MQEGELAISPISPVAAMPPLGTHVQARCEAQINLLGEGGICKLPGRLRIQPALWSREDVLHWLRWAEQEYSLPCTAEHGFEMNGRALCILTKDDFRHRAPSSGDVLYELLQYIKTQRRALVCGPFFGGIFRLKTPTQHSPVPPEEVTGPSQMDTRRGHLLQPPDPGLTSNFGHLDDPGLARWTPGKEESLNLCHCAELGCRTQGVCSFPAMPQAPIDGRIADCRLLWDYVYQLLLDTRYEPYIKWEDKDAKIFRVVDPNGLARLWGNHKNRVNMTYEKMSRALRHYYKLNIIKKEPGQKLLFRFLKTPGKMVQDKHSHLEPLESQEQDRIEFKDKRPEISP
# Summary of the method: as §1
# ELF5 = target: T6, ELF5 (Homo sapiens, UniProt Q9UKW6-2 1-255)
# T6 sequence: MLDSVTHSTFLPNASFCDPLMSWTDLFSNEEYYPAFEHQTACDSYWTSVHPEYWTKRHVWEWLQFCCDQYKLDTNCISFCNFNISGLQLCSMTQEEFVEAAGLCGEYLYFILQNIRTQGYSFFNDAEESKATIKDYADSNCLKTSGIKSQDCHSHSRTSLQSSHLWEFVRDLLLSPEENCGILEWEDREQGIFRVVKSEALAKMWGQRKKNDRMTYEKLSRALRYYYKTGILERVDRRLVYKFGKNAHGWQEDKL
# Summary of the method: as §1
# ETV3 = target: T7, ETV3 (Homo sapiens, UniProt P41162-2 1-143)
# T7 sequence: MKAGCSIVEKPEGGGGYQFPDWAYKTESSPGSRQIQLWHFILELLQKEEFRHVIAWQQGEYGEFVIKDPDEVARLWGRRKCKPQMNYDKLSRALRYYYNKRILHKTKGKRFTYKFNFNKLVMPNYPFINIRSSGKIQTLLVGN
# Summary of the method: as §1
# ETV6 = ETV6 (Homo sapiens, UniProt P41212 1-452)
# ETV6, sequence (P41212 whole entry): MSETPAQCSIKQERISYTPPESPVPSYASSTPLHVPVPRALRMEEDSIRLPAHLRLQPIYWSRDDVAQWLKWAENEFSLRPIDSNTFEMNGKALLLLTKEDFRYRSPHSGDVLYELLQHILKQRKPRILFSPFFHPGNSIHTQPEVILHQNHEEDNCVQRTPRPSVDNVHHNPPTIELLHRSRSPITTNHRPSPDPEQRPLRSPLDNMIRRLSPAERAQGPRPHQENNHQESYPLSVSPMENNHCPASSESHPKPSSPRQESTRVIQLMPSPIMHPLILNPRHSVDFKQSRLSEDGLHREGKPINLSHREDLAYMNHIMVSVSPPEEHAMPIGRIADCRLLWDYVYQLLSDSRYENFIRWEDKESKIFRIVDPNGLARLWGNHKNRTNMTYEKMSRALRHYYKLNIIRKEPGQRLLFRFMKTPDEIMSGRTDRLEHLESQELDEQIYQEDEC
# Summary of the method: as §1
sequence,measurement,setting,value
ACTCTC,binding signal,ETV1,"1.53 fold enrichment (6-mer frequency, TF over GST control)"
same,binding signal,ERF,"1.42 fold enrichment (6-mer frequency, TF over GST control)"
same,binding signal,ETV3L,"1.49 fold enrichment (6-mer frequency, TF over GST control)"
same,binding signal,ETS2,"1.48 fold enrichment (6-mer frequency, TF over GST control)"
same,binding signal,SPDEF,"1.45 fold enrichment (6-mer frequency, TF over GST control)"
same,binding signal,ETV7,"1.27 fold enrichment (6-mer frequency, TF over GST control)"
same,binding signal,ELF5,"1.37 fold enrichment (6-mer frequency, TF over GST control)"
same,binding signal,ETV3,"1.5 fold enrichment (6-mer frequency, TF over GST control)"
same,binding signal,ETV6,"1.33 fold enrichment (6-mer frequency, TF over GST control)"
